Reference: PubChem BioAssay AID1963822 (ICCB-Longwood Screening Facility, Harvard Medical School, 2024)
Where “and” joins values, the source holds several entries; their conditions need not be identical. Identical values can stand only once. About 90 (0.2%) of roughly 55,000 compounds were called active. How the calls were made is not given here. The entries come from a sample that favours actives as a whole. The source holds several records for some structures; these can differ, active in one and inactive in another.

Assay: anaerobic choline-dependent bacterial growth inhibition – minimal medium, absorbance (AID 1963822)
Conditions: Gram-negative bacterium anaerobic choline minimal medium
[1] = measured here: choline growth z-score, timepoint 1, stronger effect = lower value

| SMILES | z-score (stronger effect = lower value) | z-score [1] |
| --- | --- | --- |
| O=C(Cn1cccc1-c1nc(-c2ccc(Cl)cc2)cs1)NCc1ccc2c(c1)OCO2 | 0.32 (inactive) | -0.44 |
| CN1CCC[C@@H]1CCO[C@](C)(c1ccccc1)c1ccc(Cl)cc1 | -1.24 (inactive) and -1.63 (active) and 0.92 (inactive) | 0.36 and -2.85 and -1.59 |
| O=C(NCc1ccc(Cl)cc1)c1ccc(-n2nnc3cccnc32)cc1 | 0.42 (inactive) | 0.46 |
| Cc1ccccc1C1CC(=O)c2cnc3c(-c4ccc(F)cc4)c(C)nn3c2C1 (configuration not stated) | 0.81 (inactive) | 0.27 |
| CC(=O)N1CCCN(S(C)(=O)=O)CC1 | 0.45 (inactive) | 1.28 |
| COc1cc(C2OC(c3ccccc3)=NN2C(C)=O)ccc1O (configuration not stated) | -1.46 (inactive) | -1.53 |
| Cc1cc(C)nc(SCCn2c(N3CCC(C)CC3)nc3c2c(=O)[nH]c(=O)n3C)n1 | 0.25 (inactive) | 0.24 |
| O=S(=O)(c1ccccc1F)N1CCN(c2ncnc3c2nnn3-c2ccccc2)CC1 | 1.03 (inactive) | 0.86 |
| O=C(COc1ccccc1)Nc1noc(-c2ccccc2)n1 | -2.24 (inactive) | -0.92 |
| O=C(O)C1Nc2ccc(Cl)cc2C2C=CCC12 (configuration not stated) | 1.42 (inactive) | 2.01 |
| CCN1CCN(C(=O)c2cc(C)n(CCN3CCCC3)c2C)CC1 | -1.12 (inactive) | -1.13 |
| CCCCC(=O)Nc1cc(N2CCn3c(nc4ccccc43)C2)ccc1C | -0.54 (inactive) | 0.09 |
| COc1ccc(CN2CCCC2c2cc(C)on2)cc1CN1CCOCC1 (configuration not stated) | -1.52 (inactive) | -0.66 |
| COc1ccc2nc(-n3nc(C)c4c3NC(=O)CC4c3ccc4c(c3)OCO4)sc2c1 (configuration not stated) | 1.23 (inactive) | 1.32 |
| Cc1ccc2c(c1)OCC(=O)N2CC(=O)O | -1.28 (inactive) | -1.54 |
| O=S(=O)(c1ccc2c(c1)-c1oncc1CO2)N1CCN(C(c2ccccc2)c2ccccc2)CC1 | 0 (inactive) | -0.77 |
| COc1ccc(C2N=C(Nc3ccc(C(C)C)cc3)Nc3nc(C)cc(=O)n32)cc1OC (configuration not stated) | 0.3 (inactive) | -0.84 |
| O=C(Cn1nc2n(CCc3ccccc3)c(=O)c3ccccc3n2c1=O)NCc1ccccc1Cl | 0.2 (inactive) | 0.39 |
| CCOc1ccc(N(Cc2nc3nc(C)cc(C)n3n2)C(=O)CC(C)C)cc1 | -0.89 (inactive) | -1.11 |
| CCCN1C(=O)c2ccccc2Sc2cc(-c3noc(/C=C/c4ccccc4)n3)ccc21 | -0.13 (inactive) | 0.3 |
| CC(C)(C)c1ccc(S(=O)(=O)NCc2nc(N)n(S(=O)(=O)c3ccc(C(C)(C)C)cc3)n2)cc1 | -0.11 (inactive) | 0.06 |
| CCCCOc1ccccc1C1CC(=O)Nc2c1c(C)nn2-c1ccc2nncn2n1 (configuration not stated) | 0.78 (inactive) | 0.83 |
| COCC(=O)Nc1ccc(-c2nc3ccccc3s2)cc1 | -0.9 (inactive) | -0.43 |
| CCn1nc(C)c(CCN(C)C(=O)NCC2CCCO2)c1C (configuration not stated) | -1.05 (inactive) | -1.68 |
| COc1cc2[nH]c(=O)n(CCCC(=O)NCCCN3CCN(c4cccc(Cl)c4)CC3)c(=O)c2cc1OC | -0.27 (inactive) | 0.11 |
| CCN(CCCNC(=O)c1cccn2c(=O)c3ccccc3nc12)c1cccc(C)c1 | 1.29 (inactive) | 1.6 |
